Values joined by “and” are separate entries in the source; they are usually repeats but may differ in a detail not shown here. Identical values can stand only once. Screen size: about 5,500 compounds; about 2,000 (36%) were called active. About 18% were inconclusive and are not listed. No stated cut-off is given here; in the data, active means normalized growth mostly below about 0.91 (no sharp cut-off); inconclusive means no clear call, values can overlap the other calls; inactive means mostly above about 0.92. Some of the results follow.
Assay: chemical genetic growth profiling, strain panel (AID 1159580);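 further: tested at 20 µM; growth read once vehicle control cultures reached saturation at 30 °C; 1 = growth at the plate median or of vehicle wells; lower values mean less growth of the strain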
Details: growth OD

Measured: normalized growth

CC(N=C(NC#N)Nc1ccncc1)C(C)(C)C (stereo not drawn)
inactive: S. cerevisiae deletion strains, locus YJR043C, strain POL32, hits give low values 1.02 | S. cerevisiae deletion strains, locus YJR075W, strain HOC1, hits give low values 1.03 | S. cerevisiae deletion strains, locus YKL009W, strain mrt4, hits give low values 1.04 | S. cerevisiae deletion strains, locus YKL068W, hits give low values 1.01 | S. cerevisiae deletion strains, locus YKL085W, strain MDH1 (second series), hits give low values 1.01 | S. cerevisiae deletion strains, locus YKL085W, strain MDH1, hits give low values 1.01 | S. cerevisiae deletion strains, locus YKL160W, strain elf1, hits give low values 0.97 | S. cerevisiae deletion strains, locus YKL190W, strain CNB1, hits give low values 1.01 | S. cerevisiae deletion strains, locus YKR001C, strain vps1, hits give low values 1.02 | S. cerevisiae deletion strains, locus YKR026C, strain gcn3, hits give low values 0.978 | S. cerevisiae deletion strains, locus YKR091W, strain srl3, hits give low values 0.993 | S. cerevisiae deletion strains, locus YLL001W, strain dnm1, hits give low values 0.956 | S. cerevisiae deletion strains, locus YLL026W, hits give low values 0.968 | S. cerevisiae deletion strains, locus YLL041C, strain sdh2, hits give low values 0.982 | S. cerevisiae deletion strains, locus YLR027C, strain aat2, hits give low values 0.967 | S. cerevisiae deletion strains, locus YLR039C, strain RIC1, hits give low values 1.02 | S. cerevisiae deletion strains, locus YLR058C, strain SHM2, hits give low values 1.01 | S. cerevisiae deletion strains, locus YLR102C, strain apc9, hits give low values 1.02 | S. cerevisiae deletion strains, locus YLR221C, strain rsa3, hits give low values 1.02 | S. cerevisiae deletion strains, locus YLR258W, strain gsy2, hits give low values 1.01 | S. cerevisiae deletion strains, locus YLR262C, strain YPT6 (second series), hits give low values 0.947 | S. cerevisiae deletion strains, locus YLR262C, strain YPT6, hits give low values 1.04 | S. cerevisiae deletion strains, locus YLR268W, strain sec22, hits give low values 1.06 | S. cerevisiae deletion strains, locus YLR320W, strain mms22, hits give low values 1.02 | S. cerevisiae deletion strains, locus YLR330W, strain CHS5, hits give low values 1.01 | S. cerevisiae deletion strains, locus YLR342W, strain FKS1 (second series), hits give low values 0.984 | S. cerevisiae deletion strains, locus YLR342W, strain FKS1, hits give low values 0.945 | S. cerevisiae deletion strains, locus YLR357W, strain rsc2, hits give low values 0.957 | S. cerevisiae deletion strains, locus YLR370C, strain arc18, hits give low values 0.972 | S. cerevisiae deletion strains, locus YLR371W, strain rom2, hits give low values 1.04 | S. cerevisiae deletion strains, locus YLR384C, strain iki3, hits give low values 0.968 | S. cerevisiae deletion strains, locus YLR418C, strain cdc73, hits give low values 1.04 | S. cerevisiae deletion strains, locus YML016C, strain PPZ1, hits give low values 1 | S. cerevisiae deletion strains, locus YML032C, strain rad52, hits give low values 1.03 | S. cerevisiae deletion strains, locus YML120C, strain ndi1, hits give low values 0.964 | S. cerevisiae deletion strains, locus YML124C, strain tub3, hits give low values 1.01 | S. cerevisiae deletion strains, locus YMR058W, strain fet3, hits give low values 0.978 | S. cerevisiae deletion strains, locus YMR078C, strain ctf18, hits give low values 1.02 | S. cerevisiae deletion strains, locus YMR125W, strain sto1, hits give low values 0.984 | S. cerevisiae deletion strains, locus YMR129W, hits give low values 0.981 | S. cerevisiae deletion strains, locus YMR205C, strain PFK2, hits give low values 0.984 | S. cerevisiae deletion strains, locus YMR223W, strain ubp8, hits give low values 0.994 | S. cerevisiae deletion strains, locus YMR231W, strain pep5, hits give low values 1 | S. cerevisiae deletion strains, locus YMR263W, strain SAP30, hits give low values 1.04 | S. cerevisiae deletion strains, locus YMR307W, strain GAS1, hits give low values 0.992 and 1.03 | S. cerevisiae deletion strains, locus YNL067W, strain RPL9B, hits give low values 1.04 | S. cerevisiae deletion strains, locus YNL071W, strain lat1, hits give low values 0.988 | S. cerevisiae deletion strains, locus YNL128W, strain TEP1, hits give low values 1.02 | S. cerevisiae deletion strains, locus YNL153C, strain GIM3, hits give low values 1.02 | S. cerevisiae deletion strains, locus YNL175C, strain NOP13, hits give low values 1 | S. cerevisiae deletion strains, locus YNL197C, strain WHI3, hits give low values 0.977 | S. cerevisiae deletion strains, locus YNL209W, strain ssb2, hits give low values 0.993 | S. cerevisiae deletion strains, locus YNL224C, strain SQS1, hits give low values 0.992 | S. cerevisiae deletion strains, locus YNL233W, strain BNI4, hits give low values 1.02 | S. cerevisiae deletion strains, locus YNL248C, strain rpa49, hits give low values 1.02 | S. cerevisiae deletion strains, locus YNL250W, strain rad50, hits give low values 1.01 | S. cerevisiae deletion strains, locus YNL271C, strain bni1, hits give low values 1.02 | S. cerevisiae deletion strains, locus YNL298W, strain CLA4, hits give low values 1.02 | S. cerevisiae deletion strains, locus YNL307C, strain MCK1, hits give low values 1.02 | S. cerevisiae deletion strains, locus YNL322C, strain KRE1 (second series), hits give low values 0.982 | S. cerevisiae deletion strains, locus YNL322C, strain KRE1, hits give low values 1.02 and 1 | S. cerevisiae deletion strains, locus YNR049C, strain mso1, hits give low values 0.986 | S. cerevisiae deletion strains, locus YNR052C, strain pop2, hits give low values 1.01 | S. cerevisiae deletion strains, locus YOL006C, strain TOP1, hits give low values 1.08 | S. cerevisiae deletion strains, locus YOL012C, strain htz1 1.52 | S. cerevisiae deletion strains, locus YOL147C, strain pex11, hits give low values 1.01 | S. cerevisiae deletion strains, locus YOR001W, strain rrp6, hits give low values 0.957 | S. cerevisiae deletion strains, locus YOR061W, strain CKA2, hits give low values 0.999 | S. cerevisiae deletion strains, locus YOR069W, strain VPS5, hits give low values 1.01 | S. cerevisiae deletion strains, locus YOR070C, strain gyp1, hits give low values 0.996 | S. cerevisiae deletion strains, locus YOR080W, strain dia2, hits give low values 0.963 | S. cerevisiae deletion strains, locus YOR083W, strain WHI5 (second series), hits give low values 0.984 | S. cerevisiae deletion strains, locus YOR083W, strain WHI5, hits give low values 0.956 | S. cerevisiae deletion strains, locus YOR106W, strain vam3, hits give low values 0.964 | S. cerevisiae deletion strains, locus YOR136W, strain idh2, hits give low values 1.01 | S. cerevisiae deletion strains, locus YOR144C, strain elg1, hits give low values 1.02 | S. cerevisiae deletion strains, locus YOR184W, strain ser1, hits give low values 1.03 | S. cerevisiae deletion strains, locus YOR265W, strain rbl2, hits give low values 0.98 | S. cerevisiae deletion strains, locus YOR270C, strain vph1, hits give low values 0.997 | S. cerevisiae deletion strains, locus YOR290C, strain snf2, hits give low values 1.01 | S. cerevisiae deletion strains, locus YOR316C, strain cot1, hits give low values 1.02 | S. cerevisiae deletion strains, locus YPL051W, strain arl3, hits give low values 0.985 | S. cerevisiae deletion strains, locus YPL055C, strain LGE1, hits give low values 1.03 | S. cerevisiae deletion strains, locus YPL078C, strain atp4, hits give low values 0.919 | S. cerevisiae deletion strains, locus YPL106C, strain sse1, hits give low values 0.945 | S. cerevisiae deletion strains, locus YPL240C, strain hsp82, hits give low values 0.972 | S. cerevisiae deletion strains, locus YPL241C, strain CIN2, hits give low values 1 | S. cerevisiae deletion strains, locus YPR119W, strain clb2, hits give low values 1.02 | S. cerevisiae deletion strains, locus YPR141C, strain kar3, hits give low values 1.01 | S. cerevisiae deletion strains, locus YPR163C, strain tif3, hits give low values 1.03 | S. cerevisiae deletion strains, locus YPR167C, strain met16, hits give low values 1.02 | S. cerevisiae deletion strains, strain wtn01, hits give low values 1.05 | S. cerevisiae strains, strain wild type, hits give low values 1.01

Source: PubChem BioAssay AID1159580 (chemical genetic matrix, 2015)
